KDM5B inhibitor – Primary screen for KDM5B Histone Demethylases FDH-coupled qHTS; KDM5B demethylase, FDH-coupled NADH fluorescence (FDH is formaldehyde dehydrogenase); actives 2.6% (n = 220,000); Potency, µM (titrated, usually from 57.7 µM), hits mostly inhibitors; Lysine-specific demethylase 5B (Homo sapiens), Q9UGL1; active = well fitted inhibition curve with a large enough effect; note: 0% is about no effect; nearly all actives have a fitted effect of over 70% in size
Target sequence (Q9UGL1 whole entry, looked up): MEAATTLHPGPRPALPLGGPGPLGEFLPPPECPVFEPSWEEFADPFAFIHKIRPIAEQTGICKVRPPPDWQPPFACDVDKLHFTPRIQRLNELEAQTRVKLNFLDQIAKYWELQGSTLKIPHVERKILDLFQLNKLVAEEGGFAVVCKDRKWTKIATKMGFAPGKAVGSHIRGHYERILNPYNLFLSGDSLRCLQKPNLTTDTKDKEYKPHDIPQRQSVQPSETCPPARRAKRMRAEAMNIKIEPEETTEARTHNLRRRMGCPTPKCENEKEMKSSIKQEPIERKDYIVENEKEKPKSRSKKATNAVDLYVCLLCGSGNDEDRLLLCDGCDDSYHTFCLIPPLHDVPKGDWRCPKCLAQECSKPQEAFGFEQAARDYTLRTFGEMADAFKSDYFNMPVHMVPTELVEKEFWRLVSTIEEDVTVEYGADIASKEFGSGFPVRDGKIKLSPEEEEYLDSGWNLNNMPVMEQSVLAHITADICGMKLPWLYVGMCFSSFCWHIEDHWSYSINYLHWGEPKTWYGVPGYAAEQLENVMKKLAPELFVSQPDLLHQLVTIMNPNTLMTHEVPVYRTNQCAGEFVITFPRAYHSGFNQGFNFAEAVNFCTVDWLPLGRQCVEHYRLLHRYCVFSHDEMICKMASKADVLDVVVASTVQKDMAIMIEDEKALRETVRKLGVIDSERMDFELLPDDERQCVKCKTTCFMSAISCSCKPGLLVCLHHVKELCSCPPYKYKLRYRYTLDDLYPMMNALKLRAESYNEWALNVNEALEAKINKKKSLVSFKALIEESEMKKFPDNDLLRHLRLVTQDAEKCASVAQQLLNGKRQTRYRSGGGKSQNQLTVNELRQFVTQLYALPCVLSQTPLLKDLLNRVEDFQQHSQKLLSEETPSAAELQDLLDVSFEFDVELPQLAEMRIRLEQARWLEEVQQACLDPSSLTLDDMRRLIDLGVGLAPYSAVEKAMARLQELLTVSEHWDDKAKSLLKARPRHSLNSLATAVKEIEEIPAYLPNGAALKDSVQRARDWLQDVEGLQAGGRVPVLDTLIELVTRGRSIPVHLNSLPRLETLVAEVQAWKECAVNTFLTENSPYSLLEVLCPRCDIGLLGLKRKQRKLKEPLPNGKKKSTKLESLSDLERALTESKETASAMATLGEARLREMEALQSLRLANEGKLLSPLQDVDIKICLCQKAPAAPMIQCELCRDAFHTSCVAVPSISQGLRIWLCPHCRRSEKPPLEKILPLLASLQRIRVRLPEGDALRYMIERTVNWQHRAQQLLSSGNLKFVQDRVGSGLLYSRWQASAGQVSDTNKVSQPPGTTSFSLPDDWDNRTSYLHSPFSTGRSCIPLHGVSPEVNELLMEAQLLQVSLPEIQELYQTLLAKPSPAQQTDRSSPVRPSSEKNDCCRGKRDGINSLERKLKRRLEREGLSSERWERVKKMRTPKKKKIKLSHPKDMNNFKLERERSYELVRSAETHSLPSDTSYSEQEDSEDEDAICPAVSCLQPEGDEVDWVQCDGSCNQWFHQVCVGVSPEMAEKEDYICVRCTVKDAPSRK
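Compound dilutions met 200 nM (final) KDM5BΔAP for 10 min at room temperature before substrate addition. The substrate mix held 12.5 µM H3K4me3 with cofactors 25 µM α-ketoglutarate and 50 µM Fe²⁺. NADH signal gain over 30 min defined activity.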
Starred values were filed as active, the others as inactive; i = inactive; ! = not active in a repeat. Many of the other results were omitted from the sample, so hits are more common in it than they were. Potency is the fitted concentration of half-maximal effect.

SMILES	KDM5B inhibitor
CN1CCOC[C@H]2CCN(C(=O)c3ccco3)C[C@H]21	i
CN(C)C[C@@H]1CN(c2ccncn2)C[C@H]1NC(=O)COc1ccccc1	i
CN(C)C(=O)c1ccc(I)cc1	i
CC(Sc1nc(C(F)(F)F)nc2ccccc12)C(=O)NC(C)(C)C (stereo not given)	i
O=C(COC(=O)c1cc(Cl)ccc1[N+](=O)[O-])c1ccc(C2CCCCC2)cc1	i
CCc1cc2c(=O)c(-c3nncn3-c3ccccc3)coc2cc1OCC(=O)NC(C(=O)O)C(C)C (stereo not given)	i
CC(C)(CNC(=O)CCNC(=O)C1CCCC1)c1ccc(Br)cc1	i
COc1ccc(-c2cc(C(=O)NCc3c(C)cc(C)[nH]c3=O)c3c(c2)N(C(C)C)CCO3)cc1	32µM*
COc1ccc(OCC2(C)COc3ccc(C(=O)NCc4cccc(F)c4)cc3N2)cc1 (stereo not given)	32µM*
c1cncc(CN2CCC(C3CCN(Cc4ccc[nH]4)C3)CC2)c1 (stereo not given)	14µM*
C=C(C)Cn1c(SC/C=C/C)nc2c1c(=O)n(C)c(=O)n2C	i
COc1cc(F)ccc1-c1ccc(=O)n(CC(=O)N(C)C2CCS(=O)(=O)C2)n1 (stereo not given)	i
Cc1ccc2nc(C3CCN(Cc4ccc(C#N)cc4)CC3)[nH]c(=O)c2c1	79µM*!
COc1ccc(N2CC(c3noc(-c4cc(C)cc(C)c4)n3)CC2=O)cc1 (stereo not given)	i
COc1ccc(Cn2c(CCC(=O)Nc3cccc(Cl)c3)nc3cccnc32)cc1	i
CC(C)(C)CN1CCNc2cc(Nc3cccnc3)ncc2C1	i
CCCOc1c(Cl)cc(C(=O)Nc2nnc(CC)s2)cc1OC	i
COc1ccccc1C(C)N(C)C(=O)Cc1c(C)nc2ccccc2c1C (stereo not given)	i
Cc1ccc(-c2nnc(C3CCN(S(=O)(=O)c4ccc(C)c(C)c4)CC3)o2)cc1	i
CN(C)C(=O)c1nc(-c2ccc(S(C)(=O)=O)cc2)c2ccccn12	i
COC(=O)C(C)Oc1c(Br)cc(C=O)cc1OC (stereo not given)	i
CCN(CC)C(=O)c1cn2ccnc(-c3ccc(C)cc3)c2n1	i
CN(C)c1c(F)cc(C(=O)NCc2ccccc2)cc1F	i
Cc1nn(CN2CCN(S(=O)(=O)c3ccc(C(C)C)cc3)CC2)c(=O)c2ccccc12	i
Cc1ccc(NS(=O)(=O)c2c(C)nc3scc(C)n3c2=O)cc1Cl	i
SMILES	KDM5B inhibitor
Cc1cccc2ncc(C(=O)N3CCC4(CCNC(=O)CC4)CC3)c(=O)n12	22µM*
Cn1nc(C(=O)NCC(C)(c2ccccc2)c2ccccc2)c2ccccc2c1=O	i
COc1ccc(N2C(=O)C(C)(C)CS2(=O)=O)cc1S(=O)(=O)N1CCCc2ccccc21	i
O=C(c1ccc2c(c1)OCO2)N1CCC(c2n[nH]c(=O)n2Cc2ccc(F)cc2)CC1	i
COc1ccc(CN2CCOc3nc(-c4cc5ccccc5o4)ncc3C2=O)cc1	32µM*
Cn1cccc1C(=O)NCc1ccc(Cl)cc1	i
CC(C)(C)CN[C@H]1C[C@@H](Cc2cc(COc3ccccc3)on2)C1(C)C	i
CC1(C)Cc2c(cnn2-c2ccccc2)C(NC(=O)CCCN2CCCC2=O)C1 (stereo not given)	i
CNc1snc(C)c1C(=O)OC(C)C(=O)NC1CCCCC1 (stereo not given)	i
OCCc1nc2ccccc2[nH]1	i
COc1ccc(Cl)c(N2CC(c3nc4ccccc4n3C(C)C)CC2=O)c1 (stereo not given)	i
COCCN1Cc2nc(-c3ccc(OC)c(F)c3)ccc2OCC1=O	40µM*
CCn1cc(-c2cc3c(cn2)CN(Cc2cccnc2)CCN3)cn1	32µM*
Cc1cnc(C2CC2)n1C1CCCN(C(=O)c2ccco2)C1 (stereo not given)	i
CCCCC1CCC(C(=O)Nc2ccc(OC)c3ncccc23)CC1 (stereo not given)	i
O=C(CCC[C@@H]1[C@H]2CCCN3CCC[C@@H](CN1C(=O)c1ccccc1)[C@@H]23)NCCCN1CCCCC1	i
COCCn1c2c(c(=O)n1-c1ccccc1)CCN(Cc1ccncc1Cl)C2	35µM*
Cc1cn2nc(C(=O)N3CCC(C(=O)NCc4ccccn4)CC3)cc2c(=O)[nH]1	i
Cc1noc(-c2ccccc2Cl)c1C(=O)NCCCc1ccccc1	i
Cn1cc(CN2Cc3c(cc(N4CCOCC4)nc3-c3ccc(CO)cc3)C2=O)cn1	35µM*
O=C(Cc1ccc(F)cc1)N1CCCCC12Cc1ccccc1NC2=O (stereo not given)	i
COc1cccc(-c2nn(-c3ccccc3)c(OC(C)=O)c2-c2ccc(NC(=O)C3CCCC3)cc2)c1	13µM*
CN1CCN(C(=O)CC[C@@H]2CNC(=O)[C@@H]3C[C@H](NC(=O)c4ccccc4)CN23)CC1	i

Bioassay records as filed in PubChem.
